Source: the supplement of paper PMC10849652
Targets with a hit are over-represented here; the source holds about 8,800 in all. About 0.5% of all pairs of compound and target were hits. Values without a mark were called inactive.

compound: Cc1cc(Nc2cc(N3CCN(C)CC3)nc(Sc3ccc(NC(=O)C4CC4)cc3)n2)n[nH]1 [tozasertib]; experiment: log2 fold change, soluble protein after heating vs DMSO (PISA); higher = thermal stabilisation; K562 lysate, 10 uM; active = over 0.2 and 3.5 SD of the protein, either way, in both replicates (recomputed)
In short: (§1)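 Quantification was by TMTpro 16plex LC-MS/MS with equalised channel sums, applied to the supernatant after 21,000xg for 90 min. Samples were crude K562 extract at 1 mg/mL protein in PBS pH 7.4 with 1 mM MgCl2, treated with 10 μM compound for 30 min, heated for 3 min across 48°C-58°C, pooled and brought to 0.5% NP-40 at 4°C. Values are log-two fold changes in thermal stability relative to solvent controls, from duplicates.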

Sequence of UniProt O60566 (O60566 whole entry, looked up): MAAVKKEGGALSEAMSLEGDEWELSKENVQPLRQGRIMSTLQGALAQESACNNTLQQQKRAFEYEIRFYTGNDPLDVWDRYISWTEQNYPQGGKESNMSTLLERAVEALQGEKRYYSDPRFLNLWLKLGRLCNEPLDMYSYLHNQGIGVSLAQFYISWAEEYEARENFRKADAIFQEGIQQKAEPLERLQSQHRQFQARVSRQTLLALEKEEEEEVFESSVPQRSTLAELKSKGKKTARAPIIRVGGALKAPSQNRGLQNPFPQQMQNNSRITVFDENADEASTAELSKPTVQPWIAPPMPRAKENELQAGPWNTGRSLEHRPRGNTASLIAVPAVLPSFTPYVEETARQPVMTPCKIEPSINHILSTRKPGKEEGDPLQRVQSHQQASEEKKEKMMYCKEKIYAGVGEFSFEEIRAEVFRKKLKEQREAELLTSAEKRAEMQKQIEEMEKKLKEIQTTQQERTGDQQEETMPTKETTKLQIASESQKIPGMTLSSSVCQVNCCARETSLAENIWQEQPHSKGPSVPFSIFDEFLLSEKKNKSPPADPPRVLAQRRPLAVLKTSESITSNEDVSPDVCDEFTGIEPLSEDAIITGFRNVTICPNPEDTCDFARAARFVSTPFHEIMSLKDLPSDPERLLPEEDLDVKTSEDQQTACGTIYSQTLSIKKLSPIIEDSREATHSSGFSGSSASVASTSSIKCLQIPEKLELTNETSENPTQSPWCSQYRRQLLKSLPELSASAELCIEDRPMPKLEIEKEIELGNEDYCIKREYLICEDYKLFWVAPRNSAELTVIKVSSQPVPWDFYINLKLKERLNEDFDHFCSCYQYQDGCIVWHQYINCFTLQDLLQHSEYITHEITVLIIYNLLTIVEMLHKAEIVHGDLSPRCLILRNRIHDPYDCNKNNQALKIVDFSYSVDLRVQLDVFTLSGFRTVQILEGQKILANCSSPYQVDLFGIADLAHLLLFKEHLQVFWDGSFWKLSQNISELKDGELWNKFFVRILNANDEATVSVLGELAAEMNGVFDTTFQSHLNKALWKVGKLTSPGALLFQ
Sequence of UniProt Q86YS7 (Q86YS7 whole entry, looked up): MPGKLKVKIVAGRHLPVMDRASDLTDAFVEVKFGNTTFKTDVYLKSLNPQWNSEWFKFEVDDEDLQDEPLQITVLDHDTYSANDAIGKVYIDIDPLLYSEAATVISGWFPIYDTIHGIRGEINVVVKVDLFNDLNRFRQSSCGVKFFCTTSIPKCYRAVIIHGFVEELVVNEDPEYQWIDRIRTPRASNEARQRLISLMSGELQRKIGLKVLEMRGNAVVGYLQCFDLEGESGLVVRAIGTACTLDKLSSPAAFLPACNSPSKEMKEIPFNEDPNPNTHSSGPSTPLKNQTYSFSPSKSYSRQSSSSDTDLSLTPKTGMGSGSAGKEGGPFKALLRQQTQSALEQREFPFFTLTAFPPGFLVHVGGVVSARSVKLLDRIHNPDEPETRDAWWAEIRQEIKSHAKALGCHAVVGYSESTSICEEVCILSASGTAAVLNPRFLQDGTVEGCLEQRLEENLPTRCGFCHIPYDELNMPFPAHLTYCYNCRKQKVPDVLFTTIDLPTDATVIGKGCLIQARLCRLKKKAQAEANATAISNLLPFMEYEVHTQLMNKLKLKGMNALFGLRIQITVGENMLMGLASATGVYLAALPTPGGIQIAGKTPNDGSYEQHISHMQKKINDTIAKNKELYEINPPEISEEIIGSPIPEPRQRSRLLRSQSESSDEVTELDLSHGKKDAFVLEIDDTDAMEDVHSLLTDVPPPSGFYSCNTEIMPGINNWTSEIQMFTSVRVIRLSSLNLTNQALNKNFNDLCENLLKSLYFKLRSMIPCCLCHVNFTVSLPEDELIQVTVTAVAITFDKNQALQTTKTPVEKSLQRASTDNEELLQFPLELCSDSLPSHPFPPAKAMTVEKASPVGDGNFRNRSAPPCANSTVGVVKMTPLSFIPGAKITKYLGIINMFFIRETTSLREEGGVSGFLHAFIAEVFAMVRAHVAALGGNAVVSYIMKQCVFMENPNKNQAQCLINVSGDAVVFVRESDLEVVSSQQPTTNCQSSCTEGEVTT
Sequence of UniProt P11274 (P11274 whole entry, looked up): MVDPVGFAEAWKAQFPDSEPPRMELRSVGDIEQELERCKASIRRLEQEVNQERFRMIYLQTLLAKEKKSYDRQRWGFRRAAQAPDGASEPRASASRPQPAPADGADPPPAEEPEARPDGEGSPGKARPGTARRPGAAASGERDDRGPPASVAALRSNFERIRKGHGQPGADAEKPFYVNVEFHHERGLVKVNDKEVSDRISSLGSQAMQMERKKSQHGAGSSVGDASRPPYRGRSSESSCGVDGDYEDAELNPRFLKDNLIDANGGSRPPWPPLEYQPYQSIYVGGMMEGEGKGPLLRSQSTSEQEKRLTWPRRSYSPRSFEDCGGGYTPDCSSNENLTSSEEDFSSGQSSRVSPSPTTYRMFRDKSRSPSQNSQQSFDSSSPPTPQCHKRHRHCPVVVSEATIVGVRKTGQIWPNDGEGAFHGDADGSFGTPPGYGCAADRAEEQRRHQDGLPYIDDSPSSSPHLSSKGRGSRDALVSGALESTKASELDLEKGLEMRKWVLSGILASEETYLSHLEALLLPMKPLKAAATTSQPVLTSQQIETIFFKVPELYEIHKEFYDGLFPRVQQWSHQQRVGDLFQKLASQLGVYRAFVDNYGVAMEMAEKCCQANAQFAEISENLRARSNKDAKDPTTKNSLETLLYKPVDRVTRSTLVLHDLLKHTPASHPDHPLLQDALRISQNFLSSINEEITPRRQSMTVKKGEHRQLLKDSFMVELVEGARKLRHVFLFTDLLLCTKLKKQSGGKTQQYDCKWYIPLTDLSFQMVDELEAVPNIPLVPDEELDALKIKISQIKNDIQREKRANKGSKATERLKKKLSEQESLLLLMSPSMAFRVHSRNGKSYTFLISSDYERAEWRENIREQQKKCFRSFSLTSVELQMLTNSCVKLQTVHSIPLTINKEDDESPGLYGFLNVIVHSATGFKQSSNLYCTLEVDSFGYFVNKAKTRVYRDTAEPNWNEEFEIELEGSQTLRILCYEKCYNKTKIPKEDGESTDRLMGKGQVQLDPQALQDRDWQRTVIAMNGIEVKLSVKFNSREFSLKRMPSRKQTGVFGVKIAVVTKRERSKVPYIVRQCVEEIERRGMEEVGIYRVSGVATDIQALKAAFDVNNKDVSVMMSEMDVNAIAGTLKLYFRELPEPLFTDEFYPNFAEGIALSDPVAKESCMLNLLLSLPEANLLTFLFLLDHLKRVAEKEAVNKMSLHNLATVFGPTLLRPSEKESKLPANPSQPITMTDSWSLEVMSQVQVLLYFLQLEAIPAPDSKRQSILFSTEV
Sequence of UniProt Q96JB5 (Q96JB5 whole entry, looked up): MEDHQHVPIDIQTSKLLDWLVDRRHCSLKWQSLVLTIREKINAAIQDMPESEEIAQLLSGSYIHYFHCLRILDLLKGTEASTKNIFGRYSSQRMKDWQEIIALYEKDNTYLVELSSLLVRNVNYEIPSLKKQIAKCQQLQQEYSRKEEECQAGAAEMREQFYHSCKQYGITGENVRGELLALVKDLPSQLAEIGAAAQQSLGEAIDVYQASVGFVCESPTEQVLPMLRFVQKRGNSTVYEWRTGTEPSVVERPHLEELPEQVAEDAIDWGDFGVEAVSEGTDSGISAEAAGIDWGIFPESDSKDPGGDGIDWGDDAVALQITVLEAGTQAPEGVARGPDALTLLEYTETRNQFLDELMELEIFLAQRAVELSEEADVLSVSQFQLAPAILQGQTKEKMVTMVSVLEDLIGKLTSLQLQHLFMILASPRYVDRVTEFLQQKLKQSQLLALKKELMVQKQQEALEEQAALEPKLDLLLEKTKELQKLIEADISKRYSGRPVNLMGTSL
Sequence of UniProt Q8N163 (Q8N163 whole entry, looked up): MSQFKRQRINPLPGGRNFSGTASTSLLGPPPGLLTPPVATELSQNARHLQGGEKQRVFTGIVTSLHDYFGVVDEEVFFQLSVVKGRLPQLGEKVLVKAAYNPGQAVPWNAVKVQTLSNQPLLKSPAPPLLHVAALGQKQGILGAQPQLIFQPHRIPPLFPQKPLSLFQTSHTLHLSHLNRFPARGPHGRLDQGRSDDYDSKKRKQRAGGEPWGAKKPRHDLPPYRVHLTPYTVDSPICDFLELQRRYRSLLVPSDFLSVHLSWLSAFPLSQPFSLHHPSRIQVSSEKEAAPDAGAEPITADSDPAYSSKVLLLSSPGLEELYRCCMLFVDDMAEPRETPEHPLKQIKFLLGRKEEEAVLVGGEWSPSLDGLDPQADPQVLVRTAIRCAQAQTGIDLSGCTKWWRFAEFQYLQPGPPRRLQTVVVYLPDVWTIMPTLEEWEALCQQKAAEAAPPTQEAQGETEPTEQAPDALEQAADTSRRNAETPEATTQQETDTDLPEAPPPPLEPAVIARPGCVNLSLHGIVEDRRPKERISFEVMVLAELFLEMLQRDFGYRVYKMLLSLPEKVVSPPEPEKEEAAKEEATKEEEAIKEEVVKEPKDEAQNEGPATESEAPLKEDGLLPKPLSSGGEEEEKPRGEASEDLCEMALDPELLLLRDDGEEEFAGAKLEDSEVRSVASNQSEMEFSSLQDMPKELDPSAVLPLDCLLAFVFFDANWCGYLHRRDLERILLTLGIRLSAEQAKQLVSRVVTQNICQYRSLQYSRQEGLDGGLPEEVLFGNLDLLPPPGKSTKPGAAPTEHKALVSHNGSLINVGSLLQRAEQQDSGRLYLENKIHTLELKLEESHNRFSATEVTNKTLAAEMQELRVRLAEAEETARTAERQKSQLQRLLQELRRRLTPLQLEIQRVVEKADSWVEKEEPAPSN
Sequence of UniProt P24863 (P24863 whole entry, looked up): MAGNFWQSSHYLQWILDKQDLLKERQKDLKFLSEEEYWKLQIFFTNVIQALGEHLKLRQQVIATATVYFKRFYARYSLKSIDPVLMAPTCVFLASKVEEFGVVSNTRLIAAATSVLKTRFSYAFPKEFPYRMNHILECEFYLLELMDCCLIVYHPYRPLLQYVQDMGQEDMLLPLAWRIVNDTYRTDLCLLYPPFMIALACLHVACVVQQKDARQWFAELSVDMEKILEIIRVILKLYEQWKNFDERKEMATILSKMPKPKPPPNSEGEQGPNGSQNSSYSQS

Row | Target | log2 fold change
1 | CCAR2 (UniProt Q8N163) | 0.026
2 | CDK1 (UniProt P06493) | 0.001
3 | ATE1 isoform 2 (UniProt O95260) | -0.003
4 | CCDC22 (UniProt O60826) | 0.03
5 | ATXN2 (UniProt F8WB05) | 0.043
6 | CHAF1A (UniProt Q13111) | -0.023
7 | C2CD5 isoform 3 (UniProt Q86YS7) | -0.038
8 | CARNMT1 (UniProt Q8N4J0) | -0.04
9 | CCNC (UniProt P24863) | -0.025
10 | BCR (UniProt P11274) | 0.031
11 | CDC16 (UniProt Q13042) | 0.06
12 | CHCHD4 isoform 2 (UniProt Q8N4Q1) | -0.041
13 | BTAF1 (UniProt O14981) | 0
14 | CEP120 (UniProt Q8N960) | -0.096
15 | CHD4 isoform 2 (UniProt Q14839) | 0.011
16 | ATP11A (UniProt P98196) | 0.009
17 | BRD3 (UniProt Q15059) | 0.048
18 | ATG4B (UniProt Q9Y4P1) | -0.013
19 | BORCS5 (UniProt Q969J3) | 0.007
20 | CCPG1 isoform 5 (UniProt Q9ULG6) | -0.021

Row | Target | log2 fold change
21 | ATP13A1 (UniProt Q9HD20) | 0.068
22 | BUB1B isoform 3 (UniProt O60566) | -0.01
23 | CDK5 (UniProt Q00535) | 0.014
24 | CDAN1 (UniProt Q8IWY9) | 0.068
25 | CCNB1 (UniProt P14635) | 0.005
26 | CDC7 (UniProt O00311) | -0.01
27 | CCDC186 (UniProt Q7Z3E2) | 0
28 | ATG13 isoform 2 (UniProt O75143) | 0.05
29 | CCDC32 isoform 2 (UniProt Q9BV29) | 0.062
30 | CAPNS1 (UniProt P04632) | -0.042
31 | CDK5RAP3 isoform 4 (UniProt Q96JB5) | 0.019
32 | CAMK1 (UniProt Q14012) | 0.05
33 | CDS2 (UniProt O95674) | 0.054
34 | CALB2 (UniProt P22676) | 0.056
35 | BCKDK (UniProt O14874) | -0.039
36 | CARS isoform 3 (UniProt P49589) | 0.014
37 | CCNK isoform 4 (UniProt O75909) | -0.023
38 | CARD11 (UniProt Q9BXL7) | -0.021
39 | CANX isoform 2 (UniProt P27824) | 0.015
40 | BNIP1 (UniProt Q12981) | 0.017

compound: Cc1ccc(-n2nc(C(C)(C)C)cc2NC(=O)Nc2ccc(OCCN3CCOCC3)c3ccccc23)cc1 [doramapimod]; experiment: as above
In short: as §1

Row | Target | log2 fold change
41 | CCAR2 (UniProt Q8N163) | 0.022
42 | CDK1 (UniProt P06493) | 0.019
43 | ATE1 isoform 2 (UniProt O95260) | -0.071
44 | CCDC22 (UniProt O60826) | 0.023
45 | ATXN2 (UniProt F8WB05) | -0.12
46 | CHAF1A (UniProt Q13111) | 0.026
47 | C2CD5 isoform 3 (UniProt Q86YS7) | 0.035
48 | CARNMT1 (UniProt Q8N4J0) | 0.01
49 | CCNC (UniProt P24863) | 0.332 (active)
50 | BCR (UniProt P11274) | -0.047
51 | CDC16 (UniProt Q13042) | 0.014
52 | CHCHD4 isoform 2 (UniProt Q8N4Q1) | 0.047
53 | BTAF1 (UniProt O14981) | 0.046
54 | CEP120 (UniProt Q8N960) | 0.107
55 | CHD4 isoform 2 (UniProt Q14839) | 0.021
56 | ATP11A (UniProt P98196) | -0.07
57 | BRD3 (UniProt Q15059) | -0.074
58 | ATG4B (UniProt Q9Y4P1) | 0.004
59 | BORCS5 (UniProt Q969J3) | -0.011
60 | CCPG1 isoform 5 (UniProt Q9ULG6) | 0.036

Row | Target | log2 fold change
61 | ATP13A1 (UniProt Q9HD20) | -0.053
62 | BUB1B isoform 3 (UniProt O60566) | 0.019
63 | CDK5 (UniProt Q00535) | 0.423
64 | CDAN1 (UniProt Q8IWY9) | -0.021
65 | CCNB1 (UniProt P14635) | 0.03
66 | CDC7 (UniProt O00311) | 0.06
67 | CCDC186 (UniProt Q7Z3E2) | -0.01
68 | ATG13 isoform 2 (UniProt O75143) | 0.049
69 | CCDC32 isoform 2 (UniProt Q9BV29) | 0.007
70 | CAPNS1 (UniProt P04632) | 0.079
71 | CDK5RAP3 isoform 4 (UniProt Q96JB5) | 0.017
72 | CAMK1 (UniProt Q14012) | -0.006
73 | CDS2 (UniProt O95674) | 0.009
74 | CALB2 (UniProt P22676) | 0.003
75 | BCKDK (UniProt O14874) | -0.033
76 | CARS isoform 3 (UniProt P49589) | 0.014
77 | CCNK isoform 4 (UniProt O75909) | 0.113
78 | CARD11 (UniProt Q9BXL7) | 0.028
79 | CANX isoform 2 (UniProt P27824) | 0.006
80 | BNIP1 (UniProt Q12981) | 0.071
